Here are results for 29 compounds from PubChem BioAssay (NCATS).

Values without a mark were called inactive. Results filed as inconclusive are left out. The source made the active and inactive calls. Unless noted, calls come from the whole dose curve; as a rule, active = well fitted curve in the direction sought with a large enough effect; inconclusive = small, poorly fitted or top-dose-only effect, or another doubt; inactive = no such curve, though single readings can be large; an effect the other way counts as inactive or inconclusive.

The nature of test [1]: P-glycoprotein substrates identified in KB-8-5-11 adenocarcinoma cell line, qHTS therapeutic library screen (AID 1346987). For activity change, negative = cytotoxicity: series mostly up to about 44 µM; % is set by controls: 0 for no effect and ±100 for the full control effect. Note: nearly all actives have a fitted effect of over 65% in size. Note: potency is the fitted concentration of half-maximal effect. Summed up:
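KB-8-5-11, a colchicine-selected P-gp-overexpressing KB-3-1 subline, was grown without colchicine for the assay. Cells were seeded at 500 cells/well, dosed in concentration-response and incubated 72 h at 37 degree C, 5% CO2. Viability was read by CellTiter-Glo luminescence.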
(In general: Quantitative high-throughput screening tests each substance at several concentrations.)

Test [2] can be described thus: qHTS assay for small molecule agonists of the antioxidant response element (ARE) signaling pathway (AID 651741; active = well fitted activation curve with a large enough effect in the signal ratio; the % refers to the signal ratio; note: potency is the fitted concentration of half-maximal effect). The following applies: HepG2 ARE-bla reporter, beta-lactamase FRET ratio, 16 h. In a few lines:
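Compounds in DMSO are pinned onto HepG2 ARE-bla cells (2,000/well) that were preincubated 5 h; plates stay 16 h at 37 C, then beta-lactamase activity is detected with LiveBLAzer B/G substrate by fluorescence.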

Test [3] can be described thus: qHTS assay for small molecule activators of the p53 signaling pathway (AID 651743; active = well fitted activation curve with a large enough effect in the signal ratio, not every such curve was filed as active; the % refers to the signal ratio; note: series mostly up to about 92 µM; % of control where 0% means no effect). The following applies: HCT-116 p53RE-bla, beta-lactamase FRET ratio, 16 h; stronger effect = higher value. Summed up: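 Cell-based beta-lactamase reporter (p53 response elements, HCT-116 background). After a 5-hour preincubation, cells received compound for 16 hours at 37 C; substrate development ran 2 hours at room temperature.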

A short description of test [4]: qHTS assay for small molecule disruptors of the mitochondrial membrane potential - 1 hr assay (AID 651754; calls by dose curve; note: potency is the fitted concentration of half-maximal effect; nearly all actives have a fitted effect of over 35% in size). In a few lines: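 HepG2 cells, attached overnight, were exposed to compound for 1 hr at 37C, then stained 30 min with a potentiometric dye. Ratio of red aggregate (590nm) to green monomer (535nm) fluorescence reports membrane potential; collapse shifts signal toward green.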

Test [5] addresses Tumor necrosis factor (Homo sapiens) (UniProt P01375). Briefly: qHTS assay to identify small molecules that stimulate Tumor Necrosis Factor-alpha (TNF-alpha) secretion (AID 651757; active = well fitted curve in the direction sought with a large enough effect in the signal ratio; the % refers to the signal ratio; note: 0% is about no effect). Summed up:
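THP-1 cells (3000/well) exposed to compounds 17 hrs at 37 C. Secreted TNF-alpha detected by HTRF with cryptate- and XL665-labeled anti-TNF-alpha antibodies after 3 hr at room temperature.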

A short description of test [6]: qHTS assay to identify small molecules that stimulate interleukin-8 (IL-8) secretion (AID 651758; active = well fitted activation curve with a large enough effect in the signal ratio; the % refers to the signal ratio; note: 0% is about no effect). In a few lines:
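THP-1, 2000 cells/well; cpd 16 h, 37 C; add cryptate + XL665 anti-IL-8 Abs; RT 1-3 h; TR-FRET read.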

The nature of test [7]: qHTS assay for environmental chemicals that activate the Aryl hydrocarbon Receptor (AhR) signaling pathway (AID 651777). Note: potency is the fitted concentration of half-maximal effect; nearly all actives have a fitted effect of over 15% in size. The following applies: 1A2-DRE human hepatoma cells, luciferase, 24 h; activation: stronger effect = higher value. Summed up: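 Human hepatoma 1A2-DRE cells stably carrying a DRE/CYP1A2 promoter–luciferase reporter, 1,200 cells/well, exposed to compound 24 hr at 37 C. Luciferase read by One-Glo luminescence after 30 min at room temperature; increased signal marks AhR activation.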

In test [8] the target is Peroxisome proliferator-activated receptor alpha (Homo sapiens) (UniProt Q07869). The test is described as follows: qHTS assay for small molecule agonists of the peroxisome proliferator-activated receptor alpha (PPARalpha) signaling pathway (AID 651778). Note: % of control where 0% means no effect. The following applies: PathHunter PPARalpha complementation, chemiluminescence, 6 h; stronger effect = higher value. Summed up: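 Cells plated at 2,000/well and held overnight at 37 C, 5% CO2, then compound added by pin tool for 6 hr; after PathHunter detection reagent and 60 min at room temperature, chemiluminescence from enzyme complementation was read.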

For test [9], the target named is Nuclear receptor ROR-gamma (Homo sapiens) (UniProt P51449). Briefly: qHTS assay for small molecule antagonists of the retinoid-related orphan receptor gamma (ROR-gamma) signaling pathway (AID 651802).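 Note: luciferase reporter luminescence driven by ROR response element; series mostly up to about 92 µM; % is set by controls: 0 for no effect and ±100 for the full control effect; nearly all actives have a fitted effect of over 60% in size.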 In a few lines: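 CHO cells with TET-inducible ROR-gamma and RORE-luciferase reporter, dosed then doxycycline-induced. After 16 h at 37C, One-Glo luminescence read; decreased signal indicates antagonism.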

The nature of test [10]: qHTS assay for small molecule antagonists of the retinoid-related orphan receptor gamma (ROR-gamma) signaling pathway - cell viability counter screen (AID 720652; active = well fitted curve in the direction sought with a large enough effect in the repeat runs; an effect the other way counts as inactive or inconclusive;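 note: series mostly up to about 92 µM; compound exposure lasted 16 hr before ATP read; % is set by controls: 0 for no effect and ±100 for the full control effect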). In a few lines: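 CHO cells carrying TET-inducible ROR and RORE-luciferase reporter, plated 5 hr, then dosed with compound plus doxycycline. After 16 hr at 37 C, viability read as intracellular ATP by CellTiter-Glo luminescence.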

Test [11] can be described thus: qHTS assay for small molecule agonists of the antioxidant response element (ARE) signaling pathway measured by Nrf2-dependant transcriptional activity - cell viability counter screen (AID 720653; active = well fitted curve in the direction sought with a large enough effect in the repeat runs; an effect the other way counts as inactive or inconclusive; note: % is set by controls: 0 for no effect and ±100 for the full control effect). The following applies: ARE-bla HepG2 viability, CellTiter-Glo ATP luminescence, 16 h; stronger effect = lower value. Summed up:
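ARE-bla HepG2 cells (2,000/well) rested 5 hrs at 37C/5% CO2, then exposed to compounds in DMSO for 16 hrs. Viability was read in the same wells as intracellular ATP by luminescence, 30 min at room temperature after reagent addition.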

The nature of test [12]: qHTS Assay for Identifying Gametocytocidal Compounds (AID 743244). Note: potency is the fitted concentration of half-maximal effect. The following applies: P. falciparum 3D7 stage III-V gametocytes, alamarBlue, 72 h; max response: stronger effect = lower value. Summed up: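 Fluorescence at Ex 525/Em 598 nm, recorded 24 h after alamarBlue addition, reports residual metabolic activity of 3D7 gametocytes (stages III–V) following 72 h compound exposure at 37 °C, 5% CO2.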

A short description of test [13]: qHTS assay for cell viability of HEK293 cells (AID 743288). Note: % is set by controls: 0 for no effect and ±100 for the full control effect; nearly all actives have a fitted effect of over 50% in size. The following applies: ATP luminescence (CellTiter-Glo), 18 h, stronger effect = lower value. In a few lines: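 The Tox21 protocol used parental HEK293 cells treated for 18 h at 37 C with compounds delivered by pintool; ATP-coupled luminescence after 30 min at room temperature gave viability.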
Test [14] can be described thus: qHTS assay for cell viability of the p53RE-bla HCT-116 cell line (AID 743292). Note: % is set by controls: 0 for no effect and ±100 for the full control effect; nearly all actives have a fitted effect of over 55% in size. Summed up:
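CellSensor p53RE-bla HCT-116 cells (4,000/well) pre-incubated 5 h at 37 C, then exposed to compounds in DMSO for 16 h at 37 C. Viability read as ATP content by CellTiter-Glo luminescence after 30 min at room temperature.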

The nature of test [15]: NS1 protein of Zika virus - qHTS assay to identify small molecule inhibitors in human HEK 293 cells (AID 1347053). Note: nearly all actives have a fitted effect of over 55% in size. Note: potency is the fitted concentration of half-maximal effect. In a few lines:
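HEK 293 cells, seeded 20 h at 37 C, were pretreated with compound 1 h, then infected with ZIKV MR766 (MOI = 0.5) for 24 h. NS1 was read by TR-FRET with two anti-NS1 antibodies, normalized to uninfected and infected wells.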

A short description of test [16]: qHTS assay for small molecule activators of the nuclear factor-kappa B (NF-kB) signaling pathway (AID 651749; active = well fitted activation curve with a large enough effect in the signal ratio; the % refers to the signal ratio; note: series mostly up to about 77 µM; % of control where 0% means no effect). The following applies: NF-kB-bla ME-180 cells, beta-lactamase FRET ratio, 16 h; stronger effect = higher value. Summed up:
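Screening used 2,000 ME-180 reporter cells per well exposed to pinned compound (23 nL) or DMSO; after 16 hr at 37C, beta-lactamase expression under NF-kB control was assessed through FRET.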

Test [17] can be described thus: qHTS assay for small molecule disruptors of the mitochondrial membrane potential - 5 hr assay (AID 651755; calls by dose curve; note: potency is the fitted concentration of half-maximal effect; nearly all actives have a fitted effect of over 40% in size). The following applies: JC-1-type ratio dye. In a few lines:
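HepG2 cells, attached overnight at 37C, were exposed to compound or DMSO for 5 hr at 37C, 5% CO2. Mito-MPS dye was then added for 30 min, and fluorescence read at 490/535 nm (monomers) and 540/590 nm (aggregates).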

Sequence of Peroxisome proliferator-activated receptor alpha (Homo sapiens) (Q07869 whole entry, looked up): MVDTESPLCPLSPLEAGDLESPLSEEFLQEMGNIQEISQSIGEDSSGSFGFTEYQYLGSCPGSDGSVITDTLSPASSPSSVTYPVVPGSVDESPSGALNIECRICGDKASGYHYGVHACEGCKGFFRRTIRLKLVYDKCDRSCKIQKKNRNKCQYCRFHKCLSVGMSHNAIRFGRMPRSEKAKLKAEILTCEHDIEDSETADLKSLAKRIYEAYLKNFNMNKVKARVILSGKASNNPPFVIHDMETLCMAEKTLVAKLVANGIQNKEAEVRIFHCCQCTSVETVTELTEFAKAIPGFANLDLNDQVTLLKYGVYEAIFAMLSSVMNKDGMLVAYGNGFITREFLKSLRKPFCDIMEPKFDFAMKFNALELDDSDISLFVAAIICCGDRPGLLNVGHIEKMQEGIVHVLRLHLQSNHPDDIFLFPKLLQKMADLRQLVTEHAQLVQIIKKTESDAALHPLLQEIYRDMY
Sequence of Nuclear receptor ROR-gamma (Homo sapiens) (P51449 whole entry, looked up): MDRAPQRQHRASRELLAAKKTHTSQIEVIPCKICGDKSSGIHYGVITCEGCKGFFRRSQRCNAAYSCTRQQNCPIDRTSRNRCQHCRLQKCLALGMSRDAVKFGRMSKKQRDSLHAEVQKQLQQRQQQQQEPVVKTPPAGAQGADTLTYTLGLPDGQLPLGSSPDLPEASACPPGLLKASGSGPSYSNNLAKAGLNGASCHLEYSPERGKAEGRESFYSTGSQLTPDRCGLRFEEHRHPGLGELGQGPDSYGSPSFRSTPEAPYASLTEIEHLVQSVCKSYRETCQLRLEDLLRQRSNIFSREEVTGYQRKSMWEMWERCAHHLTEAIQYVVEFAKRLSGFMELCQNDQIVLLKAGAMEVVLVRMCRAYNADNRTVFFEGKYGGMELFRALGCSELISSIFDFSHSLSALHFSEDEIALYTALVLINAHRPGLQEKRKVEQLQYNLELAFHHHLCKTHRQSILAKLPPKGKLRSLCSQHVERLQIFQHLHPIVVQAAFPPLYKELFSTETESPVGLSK
Sequence of Tumor necrosis factor (Homo sapiens) (P01375 whole entry, looked up): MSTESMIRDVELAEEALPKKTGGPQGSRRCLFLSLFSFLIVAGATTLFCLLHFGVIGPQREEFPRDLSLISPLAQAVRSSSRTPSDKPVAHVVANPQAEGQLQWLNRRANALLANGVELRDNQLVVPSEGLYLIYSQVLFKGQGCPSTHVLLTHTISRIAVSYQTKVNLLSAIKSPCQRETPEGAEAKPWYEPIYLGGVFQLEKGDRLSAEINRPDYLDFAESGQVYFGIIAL

Consider `CC(C)=CCC[C@](C)(O[C@@H]1O[C@H](CO)[C@@H](O)[C@H](O)[C@H]1O)[C@H]1CC[C@]2(C)[C@@H]1[C@H](O)CC1[C@@]3(C)CC[C@H](O)C(C)(C)C3[C@@H](O[C@@H]3O[C@H](CO)[C@@H](O)[C@H](O)[C@H]3O[C@@H]3OC[C@@H](O)[C@H](O)[C@H]3O)C[C@]12C` (stereo partly drawn), for which the activity change, negative = cytotoxicity in test [1] is -2.05% [at 9.29 µM].

On to `CC(C)[C@@H]1C(=O)N(S(C)(=O)=O)[C@@H]2CCN(C(=O)/C=C/CN3CCCCC3)[C@H]21`, for which the Potency result in [1] was “inactive”. Take `CC(C)C(CO)Nc1nc(Nc2ccc(C(=O)O)c(Cl)c2)c2ncn(C(C)C)c2n1` (stereo not drawn): the Potency entry in test [1] was “inactive”. Same read-out and setting: as for `CCC1C(=O)OC23C=C[C@@H]4C(C(=O)O)=CO[C@H](O[C@@H]12)[C@@H]43` (stereo partly drawn), the entry is “inactive”. The same measure, in the same setting: as for `CC1=CC(=O)C2C(C)(C)CCC[C@]2(C)[C@H]1CO` (stereo partly drawn), the entry is “inactive”; as for `COc1ccc(CCO[C@@H]2CCCC[C@H]2N2CC[C@@H](O)C2)cc1OC`, “inactive”; as for `C[C@@H](Oc1cc(-n2cnc3ccc(OC4CCN(C)CC4)cc32)sc1C(N)=O)c1ccccc1C(F)(F)F`, 0.206 µM (active). Turning to `Cc1cc(C)c(Nc2ccnc(Nc3ccc(C#N)cc3)n2)c(C)c1`, the Potency in test [1] is 9.2 µM (active). Same read-out and setting: as for `Cc1c(C(=O)N2CCOc3ccc(-c4ccc(N)nc4)cc3C2)ccc(S(C)(=O)=O)c1F`, the figure is 10.3 µM (active); as for `COc1ccc(/C=C\C(=O)O)c(O[C@@H]2O[C@H](CO)[C@@H](O)[C@H](O)[C@H]2O)c1`, “inactive”. Still for that read-out and setting: then `C=CCC1=C[C@]2(OC)[C@H](C)[C@@H](c3ccc(O)c(OC)c3)O[C@]2(OC)CC1=O`, with “inactive”; and `Cc1cn(C2C=CC(CO)O2)c(=O)[nH]c1=O` (stereo not drawn), with “inactive”. Take `C=C1C(=O)OC2C1C(O)CC1(C)C(O)CCC(C=O)C21` (stereo not drawn): in test [1], the Potency result was “inactive”. Still for that read-out and setting: as for `C[C@]1(CO)CCC[C@]2(C)C3=C(CCC12)COC3` (stereo partly drawn), the entry is “inactive”; as for `O=C(O)COCCN1CCN([C@H](c2ccccc2)c2ccc(Cl)cc2)CC1`, “inactive”; as for `O=C(O)/C=C/c1cc2c(cc1O[C@@H]1O[C@H](CO)[C@@H](O)[C@H](O)[C@H]1O)OCO2`, “inactive”.

As to `CC(C)C[C@H](CC(=O)NO)C(=O)N[C@@H](Cc1ccc2ccccc2c1)C(=O)N[C@@H](C)C(=O)NCCN`, in test [1], the Potency result was “inactive”.

`CC(=O)O[C@]1(C(C)=O)CC[C@H]2[C@@H]3C[C@H](C)C4=CC(=O)C=C[C@]4(C)[C@@]3(F)[C@@H](O)C[C@@]21C`: the Potency entry in test [1] was “inactive”. On the same count and under the same terms, then `C=C(CO)C12OC1C1(C)C(=CC2=O)C(O)C(O)CC1C` (stereo not drawn), with “inactive”; and `COc1cc(C(=O)OC[C@H]2O[C@@H](Oc3ccccc3/C=C/C(=O)O)[C@H](O)[C@@H](O)[C@@H]2O)cc(OC)c1OC`, with “inactive”; and `COc1cc2ncnc(Nc3ccc(F)c(Cl)c3)c2cc1NC(=O)/C=C/CN1CCCCC1`, with 10.3 µM (active). On the same count and under the same terms, as for `CC/C=C/CC1=C(CCCCC(CCC(=O)O)OC(C)=O)CCC1=O` (stereo not drawn), the entry is “inactive”.

In the case of `CN=C(N)NCCCCC/C=C(/C)CC(C)C1OC(=O)C(C)C(O)/C=C/C(C)C(O)CC(O)C(C)C(O)CCC(C)C(O)CC2(O)OC(CC(OC(=O)CC(=O)O)CC(O)CC(O)C(C)C(O)/C(C)=C/CCC1C)CC(O)C2O` (stereo not drawn), the outcome in test [1] was “inactive [at 9.29 µM]”. With `CC1(C)CCCC2(C)C(CO)C(CO)=CCC12` (stereo not drawn), the Potency entry in test [1] is “inactive”.

Take `CC(=O)OC[C@]12[C@H](OC(C)=O)C(=O)[C@@H]3[C@@H](OC(C)=O)[C@@]14O[C@@]3(C)COC(=O)c1cccnc1[C@@H](C)[C@H](C)C(=O)O[C@@H]([C@H](O)[C@@H]2OC(C)=O)[C@]4(C)O`: the Potency entry in test [1] was “inactive”.

For the compound `CC(C)O[C@@H]1O[C@H](CO)[C@@H](O)[C@H](O)[C@H]1O`, the Potency result in [1] is “inactive”. Same read-out and setting: then `COc1cc(C2Oc3c(OC)cc(CCCO)cc3C2CO)ccc1O[C@H]1O[C@H](C)[C@@H](O)[C@H](O)[C@@H]1O` (stereo partly drawn), with “inactive”. As for `Cc1ccc(N)cc1O`, the Potency is 42.2 µM (active) in test [2]; 23.7 µM (active) in [4]; 44.7 µM (active) in test [7]; 31.6 µM (active) in test [12]; 31.6 µM (active) in test [15]. Besides, in test [3], the activation is 1.03%. Besides, the compound was called inactive in test [5], in test [6], in test [9], in test [10] and in [14]. Also, the values for the max response in test [8], in [11] and in test [13] were -3.15%, -11.4% and 3.99%, respectively. In addition, in test [1], the Potency entry is “inactive”.

Regarding `Nc1ccccc1N`, the results for the Potency in test [2], in [4] and in test [17] were 18.8 µM (active), 3.76 µM (active) and 5.96 µM (active), respectively. Further, the activation in test [3] was 9.56%; in test [16] it was -0.857%. Further, the values for the max response in test [8] and in test [11] were -5.51% and 1.96%, respectively. Further, the call in test [9] and in test [14] was inactive. In addition, the Potency entry in test [1] and in test [15] was “inactive” throughout.
